# Reference: PubChem BioAssay AID1159580 (chemical genetic matrix, 2015)
# About 2,000 (36%) of roughly 5,500 compounds were called active. Inconclusive results (about 18%) are left out. The list shows a part of the results. Values without a mark were called inactive. Cut-off read from the data, not from the text of the source: active = normalized growth mostly below about 0.91 (no sharp cut-off); inconclusive = no clear call, values can overlap the other calls; inactive = mostly above about 0.92.
# Assay: chemical genetic growth profiling, strain panel (AID 1159580);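 note: tested at 20 µM; growth read once vehicle control cultures reached saturation at 30 °C; 1 = growth at the plate median or of vehicle wells; lower values mean less growth of the strain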
# Details: growth OD
compound,measurement,setting,value
CCC(C)(C)C(=O)O[C@H]1C[C@@H](C)C=C2C=C[C@H](C)[C@H](CC[C@@H]3C[C@@H](O)CC(=O)O3)[C@H]21,normalized growth,"S. cerevisiae deletion strains, locus YJR075W, strain HOC1, active compounds read low",1
same,normalized growth,"S. cerevisiae deletion strains, locus YKL009W, strain mrt4, active compounds read low",0.93
same,normalized growth,"S. cerevisiae deletion strains, locus YKL068W, active compounds read low",1.03
same,normalized growth,"S. cerevisiae deletion strains, locus YKL085W, strain MDH1 (second series), active compounds read low",1.02
same,normalized growth,"S. cerevisiae deletion strains, locus YKL085W, strain MDH1, active compounds read low",1.02
same,normalized growth,"S. cerevisiae deletion strains, locus YKL160W, strain elf1, active compounds read low",0.949
same,normalized growth,"S. cerevisiae deletion strains, locus YKL190W, strain CNB1, active compounds read low",1.01
same,normalized growth,"S. cerevisiae deletion strains, locus YKR001C, strain vps1, active compounds read low",1.01
same,normalized growth,"S. cerevisiae deletion strains, locus YKR026C, strain gcn3, active compounds read low",1.01
same,normalized growth,"S. cerevisiae deletion strains, locus YKR091W, strain srl3, active compounds read low",1.02
same,normalized growth,"S. cerevisiae deletion strains, locus YLL001W, strain dnm1, active compounds read low",1
same,normalized growth,"S. cerevisiae deletion strains, locus YLL026W, active compounds read low",0.981
same,normalized growth,"S. cerevisiae deletion strains, locus YLL041C, strain sdh2, active compounds read low",1.01
same,normalized growth,"S. cerevisiae deletion strains, locus YLR027C, strain aat2, active compounds read low",0.976
same,normalized growth,"S. cerevisiae deletion strains, locus YLR039C, strain RIC1, active compounds read low",1.1
same,normalized growth,"S. cerevisiae deletion strains, locus YLR058C, strain SHM2, active compounds read low",1.02
same,normalized growth,"S. cerevisiae deletion strains, locus YLR102C, strain apc9, active compounds read low",1.04
same,normalized growth,"S. cerevisiae deletion strains, locus YLR113W, strain HOG1, active compounds read low",1.04
same,normalized growth,"S. cerevisiae deletion strains, locus YLR221C, strain rsa3, active compounds read low",0.909
same,normalized growth,"S. cerevisiae deletion strains, locus YLR258W, strain gsy2, active compounds read low",0.927
same,normalized growth,"S. cerevisiae deletion strains, locus YLR262C, strain YPT6 (second series), active compounds read low",1.05
same,normalized growth,"S. cerevisiae deletion strains, locus YLR262C, strain YPT6, active compounds read low",0.58
same,normalized growth,"S. cerevisiae deletion strains, locus YLR268W, strain sec22, active compounds read low",0.993
same,normalized growth,"S. cerevisiae deletion strains, locus YLR320W, strain mms22, active compounds read low",0.855 (active)
same,normalized growth,"S. cerevisiae deletion strains, locus YLR330W, strain CHS5, active compounds read low",1
same,normalized growth,"S. cerevisiae deletion strains, locus YLR342W, strain FKS1 (second series), active compounds read low",1.01
same,normalized growth,"S. cerevisiae deletion strains, locus YLR342W, strain FKS1, active compounds read low",1
same,normalized growth,"S. cerevisiae deletion strains, locus YLR357W, strain rsc2, active compounds read low",1.01
same,normalized growth,"S. cerevisiae deletion strains, locus YLR370C, strain arc18, active compounds read low",1.01
same,normalized growth,"S. cerevisiae deletion strains, locus YLR371W, strain rom2, active compounds read low",1.04
same,normalized growth,"S. cerevisiae deletion strains, locus YLR384C, strain iki3, active compounds read low",0.978
same,normalized growth,"S. cerevisiae deletion strains, locus YLR418C, strain cdc73, active compounds read low",0.856
same,normalized growth,"S. cerevisiae deletion strains, locus YML016C, strain PPZ1, active compounds read low",1.02
same,normalized growth,"S. cerevisiae deletion strains, locus YML032C, strain rad52, active compounds read low",1.02
same,normalized growth,"S. cerevisiae deletion strains, locus YML120C, strain ndi1, active compounds read low",0.987
same,normalized growth,"S. cerevisiae deletion strains, locus YML124C, strain tub3, active compounds read low",1.04
same,normalized growth,"S. cerevisiae deletion strains, locus YMR058W, strain fet3, active compounds read low",0.977
same,normalized growth,"S. cerevisiae deletion strains, locus YMR078C, strain ctf18, active compounds read low",1.04
same,normalized growth,"S. cerevisiae deletion strains, locus YMR125W, strain sto1, active compounds read low",0.97
same,normalized growth,"S. cerevisiae deletion strains, locus YMR129W, active compounds read low",1.02
same,normalized growth,"S. cerevisiae deletion strains, locus YMR205C, strain PFK2, active compounds read low",0.978
same,normalized growth,"S. cerevisiae deletion strains, locus YMR223W, strain ubp8, active compounds read low",0.991
same,normalized growth,"S. cerevisiae deletion strains, locus YMR231W, strain pep5, active compounds read low",1
same,normalized growth,"S. cerevisiae deletion strains, locus YMR263W, strain SAP30, active compounds read low",0.99
same,normalized growth,"S. cerevisiae deletion strains, locus YMR307W, strain GAS1, active compounds read low",0.554 (active)
same,normalized growth,"S. cerevisiae deletion strains, locus YNL067W, strain RPL9B, active compounds read low",0.998
same,normalized growth,"S. cerevisiae deletion strains, locus YNL071W, strain lat1, active compounds read low",0.834 (active)
same,normalized growth,"S. cerevisiae deletion strains, locus YNL128W, strain TEP1, active compounds read low",0.979
same,normalized growth,"S. cerevisiae deletion strains, locus YNL153C, strain GIM3, active compounds read low",0.986
same,normalized growth,"S. cerevisiae deletion strains, locus YNL183C, strain NPR1, active compounds read low",0.897
same,normalized growth,"S. cerevisiae deletion strains, locus YNL209W, strain ssb2, active compounds read low",0.88 (active)
same,normalized growth,"S. cerevisiae deletion strains, locus YNL233W, strain BNI4, active compounds read low",0.947
same,normalized growth,"S. cerevisiae deletion strains, locus YNL248C, strain rpa49, active compounds read low",0.932
same,normalized growth,"S. cerevisiae deletion strains, locus YNL250W, strain rad50, active compounds read low",0.988
same,normalized growth,"S. cerevisiae deletion strains, locus YNL271C, strain bni1, active compounds read low",1.01
same,normalized growth,"S. cerevisiae deletion strains, locus YNL298W, strain CLA4, active compounds read low",1.03
same,normalized growth,"S. cerevisiae deletion strains, locus YNL307C, strain MCK1, active compounds read low",0.942
same,normalized growth,"S. cerevisiae deletion strains, locus YNL322C, strain KRE1 (second series), active compounds read low",1.07
same,normalized growth,"S. cerevisiae deletion strains, locus YNL322C, strain KRE1, active compounds read low",1.01
same,normalized growth,"S. cerevisiae deletion strains, locus YNR049C, strain mso1, active compounds read low",1.02
same,normalized growth,"S. cerevisiae deletion strains, locus YNR052C, strain pop2, active compounds read low",0.911 (active)
same,normalized growth,"S. cerevisiae deletion strains, locus YOL006C, strain TOP1, active compounds read low",0.909
same,normalized growth,"S. cerevisiae deletion strains, locus YOL012C, strain htz1",1.29
same,normalized growth,"S. cerevisiae deletion strains, locus YOL147C, strain pex11, active compounds read low",1.04
same,normalized growth,"S. cerevisiae deletion strains, locus YOR001W, strain rrp6, active compounds read low",1.01
same,normalized growth,"S. cerevisiae deletion strains, locus YOR061W, strain CKA2, active compounds read low",1.01
same,normalized growth,"S. cerevisiae deletion strains, locus YOR069W, strain VPS5, active compounds read low",0.998
same,normalized growth,"S. cerevisiae deletion strains, locus YOR070C, strain gyp1, active compounds read low",0.845 (active)
same,normalized growth,"S. cerevisiae deletion strains, locus YOR080W, strain dia2, active compounds read low",0.971
same,normalized growth,"S. cerevisiae deletion strains, locus YOR083W, strain WHI5, active compounds read low",0.981
same,normalized growth,"S. cerevisiae deletion strains, locus YOR106W, strain vam3, active compounds read low",0.931
same,normalized growth,"S. cerevisiae deletion strains, locus YOR136W, strain idh2, active compounds read low",1.01
same,normalized growth,"S. cerevisiae deletion strains, locus YOR144C, strain elg1, active compounds read low",1.03
same,normalized growth,"S. cerevisiae deletion strains, locus YOR184W, strain ser1, active compounds read low",0.944
same,normalized growth,"S. cerevisiae deletion strains, locus YOR231W, strain MKK1, active compounds read low",0.956
same,normalized growth,"S. cerevisiae deletion strains, locus YOR265W, strain rbl2, active compounds read low",0.922 (active)
same,normalized growth,"S. cerevisiae deletion strains, locus YOR270C, strain vph1, active compounds read low",0.57 (active)
same,normalized growth,"S. cerevisiae deletion strains, locus YOR290C, strain snf2, active compounds read low",0.991
same,normalized growth,"S. cerevisiae deletion strains, locus YOR316C, strain cot1, active compounds read low",1.03
same,normalized growth,"S. cerevisiae deletion strains, locus YPL051W, strain arl3, active compounds read low",0.946
same,normalized growth,"S. cerevisiae deletion strains, locus YPL055C, strain LGE1, active compounds read low",0.926
same,normalized growth,"S. cerevisiae deletion strains, locus YPL078C, strain atp4, active compounds read low",0.983
same,normalized growth,"S. cerevisiae deletion strains, locus YPL106C, strain sse1, active compounds read low",1.15 [resistant] (active)
same,normalized growth,"S. cerevisiae deletion strains, locus YPL240C, strain hsp82, active compounds read low",0.997
same,normalized growth,"S. cerevisiae deletion strains, locus YPL241C, strain CIN2, active compounds read low",1
same,normalized growth,"S. cerevisiae deletion strains, locus YPL256C, strain CLN2, active compounds read low",1.02
same,normalized growth,"S. cerevisiae deletion strains, locus YPR119W, strain clb2, active compounds read low",1.04
same,normalized growth,"S. cerevisiae deletion strains, locus YPR141C, strain kar3, active compounds read low",1.02
same,normalized growth,"S. cerevisiae deletion strains, locus YPR163C, strain tif3, active compounds read low",1.01
same,normalized growth,"S. cerevisiae deletion strains, locus YPR167C, strain met16, active compounds read low",1.03
same,normalized growth,"S. cerevisiae deletion strains, strain wtn01, active compounds read low",1.03
same,normalized growth,"S. cerevisiae strains, strain wild type, active compounds read low",0.997
